# Laboratory results taken from a collection of fitness landscapes (doi:10.1016/j.celrep.2020.107928).
# Whole data set: some 81,000 sequences, median “one-hybrid fitness for binding parS DNA” near -0.17, cut for the highest 2% near 0.51. The full list was thinned out, with the highest values kept by preference.
# B1: Caulobacter ParB omega fusion; a variant is named by its letters at X, in order, B8GW30 (parent)
# chain: MESVVVGEPGMSEGRRGLGRGLSALLGEVDAAPAQAPGEQLGGSREAPIEILQRNPDQPRRTFREEDLEDLSNSIREKGVLQPILVRPSPDTAGEYQIVAGERAWRAAQRAGLKTVPIMVRELDDLAVLEIGIIENVQRADLNVLEEALSYKVLMEKFERTQENIAQTIGKSXSHVANXMRLLXLPDEVQSYLVSGELTAXHARAIAAAADPVALAKQIIEGGLSVRETEALARKAPNLSAGKSKGGRPPRVKDTDTQALESDLSSVLGLDVSIDHRGSTGTLTITYATLEQLDDLCNRLTRGI
# Variants of: B1
# Assay: one-hybrid fitness for binding parS DNA (scaled: cognate 1, non-cognate 0); higher = stronger binding
# Details: with parS DNA site
# Outline: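 Pre- and post-selection plasmids were Illumina-sequenced, three replicate libraries were pooled, and any variant with under 10 reads was removed. The libraries were Caulobacter ParB with four specificity codons randomised, selected in E. coli USO through a HIS3 reporter whose site is 19 bp from the promoter. Cells grew 48 hours at 37°C on M9 without histidine, with 0.1 mM IPTG and 5 mM 3-AT. Fitness is the log change in variant-to-wild-type read ratio, rescaled against cognate and non-cognate.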
row,Variant,one-hybrid fitness for binding parS DNA
1,WKSA,≤ 0.2
2,NGKG,≤ 0.2
3,MLAT,≤ 0.2
4,AQPR,≤ 0.2
5,VSSM,≤ 0.2
6,GPRN,≤ 0.2
7,MTAN,≤ 0.2
8,FTMR,≤ 0.2
9,TSLA,≤ 0.2
10,VLVS,≤ 0.2
11,TYKP,≤ 0.2
12,SNHT,≤ 0.2
13,RHRM,0.277
14,RHWR,≤ 0.2
15,RHWT,0.692
16,RHRY,0.473
17,RHYK,≤ 0.2
18,RHWK,≤ 0.2
19,RHRT,0.788
20,RHYN,0.448
21,RHYT,0.806
22,ITCG,≤ 0.2
23,LTNS,≤ 0.2
24,TGVT,≤ 0.2

row,Variant,one-hybrid fitness for binding parS DNA
1,VSLW,≤ 0.2
2,SSDD,≤ 0.2
3,RLPC,0.681
4,RLIC,0.938
5,RLPR,≤ 0.2
6,RLIF,≤ 0.2
7,RLIQ,≤ 0.2
8,RLPF,≤ 0.2
9,SDVC,≤ 0.2
10,QSHD,≤ 0.2
11,RMNA,0.606
12,RMDA,0.572
13,SISG,≤ 0.2
14,RVGH,≤ 0.2
15,RVSS,0.975
16,RVQD,≤ 0.2
17,RVHS,0.972
18,RVHN,0.425
19,RVQS,0.989
20,RVGS,0.954
21,RVSP,≤ 0.2
22,RVSN,0.426
23,RVGP,≤ 0.2
24,RVHH,0.235

row,Variant,one-hybrid fitness for binding parS DNA
1,RVQH,0.223
2,IMHT,≤ 0.2
3,WTRR,≤ 0.2
4,ISNF,≤ 0.2
5,FYDL,≤ 0.2
6,IAGR,≤ 0.2
7,TAIN,≤ 0.2
8,RVRS,0.895
9,RVWS,1.05
10,RVCS,1.03
11,RVRN,0.409
12,RVCH,≤ 0.2
13,RVCD,≤ 0.2
14,RVWD,0.212
15,RVWN,0.478
16,RVYH,0.263
17,RVYS,1.04
18,RVRD,≤ 0.2
19,RVYD,0.216
20,MMSR,≤ 0.2
21,MHFY,≤ 0.2
22,QASI,≤ 0.2
23,TREC,≤ 0.2
24,PYKT,≤ 0.2

row,Variant,one-hybrid fitness for binding parS DNA
1,HPDN,≤ 0.2
2,KRKQ,≤ 0.2
3,KLMV,≤ 0.2
4,RVLP,≤ 0.2
5,RVLS,1.03
6,RVLH,0.229
7,TMII,≤ 0.2
8,RSVG,0.89
9,RCVG,0.991
10,RPVG,≤ 0.2
11,RDVG,≤ 0.2
12,RSVK,≤ 0.2
13,RSVM,0.265
14,MFMG,≤ 0.2
15,RFCF,≤ 0.2
16,TLGM,≤ 0.2
17,RMGM,0.315
18,RKGF,≤ 0.2
19,RDGC,≤ 0.2
20,RKGC,0.827
21,RSGP,≤ 0.2
22,RSGC,0.956
23,RPGC,≤ 0.2
24,RSGH,0.208

row,Variant,one-hybrid fitness for binding parS DNA
1,RMGL,≤ 0.2
2,RMGC,0.952
3,RKGR,≤ 0.2
4,RCGC,0.97
5,QVMA,≤ 0.2
6,QTTD,≤ 0.2
7,LGCG,≤ 0.2
8,PLWY,≤ 0.2
9,QQVF,≤ 0.2
10,HPKR,≤ 0.2
11,DNQS,≤ 0.2
12,YLEP,≤ 0.2
13,MTEN,≤ 0.2
14,RHGK,≤ 0.2
15,RLGM,0.352
16,RLGK,≤ 0.2
17,RRGQ,≤ 0.2
18,RRGC,0.593
19,RAGC,0.968
20,RHGY,0.429
21,RRGR,≤ 0.2
22,RLGC,0.97
23,RHGC,0.896
24,RAGF,0.247

row,Variant,one-hybrid fitness for binding parS DNA
1,RAGY,0.473
2,DSNT,≤ 0.2
3,KDLS,≤ 0.2
4,GQVC,≤ 0.2
5,YDLG,≤ 0.2
6,KTAM,≤ 0.2
7,RIGF,0.234
8,RFGC,0.882
9,RIGM,0.268
10,NFGC,≤ 0.2
11,RFGR,≤ 0.2
12,RIGC,0.955
13,NLSL,≤ 0.2
14,LPEL,≤ 0.2
15,PHQK,≤ 0.2
16,LEDW,≤ 0.2
17,EWQP,≤ 0.2
18,ATNC,≤ 0.2
19,RIHH,≤ 0.2
20,RPHT,≤ 0.2
21,RMHT,0.946
22,RMHP,≤ 0.2
23,REHT,≤ 0.2
24,RMHH,0.274

row,Variant,one-hybrid fitness for binding parS DNA
1,RCHT,0.906
2,RHHH,≤ 0.2
3,RIHT,0.936
4,RHHP,≤ 0.2
5,RIHP,≤ 0.2
6,RHHT,0.869
7,RGFW,≤ 0.2
8,HQMY,≤ 0.2
9,VSHP,≤ 0.2
10,WWRR,≤ 0.2
11,RVEY,0.353
12,LLVS,≤ 0.2
13,PHSW,≤ 0.2
14,HGMV,≤ 0.2
15,SLSC,≤ 0.2
16,PKWC,≤ 0.2
17,SQSD,≤ 0.2
18,HHCS,≤ 0.2
19,CACK,≤ 0.2
20,TVNL,≤ 0.2
21,YQLS,≤ 0.2
22,RSHN,0.412
23,RTHM,0.317
24,RSHD,≤ 0.2

row,Variant,one-hybrid fitness for binding parS DNA
1,RTHT,0.908
2,RSHT,0.876
3,RTHK,≤ 0.2
4,PPLK,≤ 0.2
5,HGKG,≤ 0.2
6,TTRW,≤ 0.2
7,YNRL,≤ 0.2
8,YMLS,≤ 0.2
9,RSKQ,≤ 0.2
10,RCKG,0.89
11,RPKG,≤ 0.2
12,RSKG,0.944
13,RSKR,≤ 0.2
14,RDKG,0.274
15,NLKV,≤ 0.2
16,YAAA,≤ 0.2
17,TCWR,≤ 0.2
18,WDTT,≤ 0.2
19,VAYM,≤ 0.2
20,AACS,≤ 0.2
21,GVIV,≤ 0.2
22,RGFH,≤ 0.2
23,RGAD,≤ 0.2
24,RGFD,≤ 0.2

row,Variant,one-hybrid fitness for binding parS DNA
1,RGAH,≤ 0.2
2,RGAS,0.734
3,RGFS,0.584
4,QGMN,≤ 0.2
5,VPQV,≤ 0.2
6,SYEL,≤ 0.2
7,RWPS,0.444
8,RWIS,0.609
9,RWWN,≤ 0.2
10,RWYH,≤ 0.2
11,RWYS,0.803
12,RWWS,0.644
13,RWWF,≤ 0.2
14,RWSH,≤ 0.2
15,RWSP,≤ 0.2
16,RWID,≤ 0.2
17,RWYN,0.223
18,RWSS,0.912
19,STYW,≤ 0.2
20,GPTL,≤ 0.2
21,TSHS,≤ 0.2
22,QPMV,≤ 0.2
23,PMGR,≤ 0.2
24,YPVG,≤ 0.2

row,Variant,one-hybrid fitness for binding parS DNA
1,LLPR,≤ 0.2
2,RWHN,0.301
3,RWND,≤ 0.2
4,RWNH,≤ 0.2
5,RWGP,≤ 0.2
6,RWHS,0.894
7,RWGH,≤ 0.2
8,RWLS,0.8
9,RWHD,≤ 0.2
10,RWGS,0.68
11,RWLN,0.313
12,RWNS,0.926
13,RWLH,≤ 0.2
14,PKTI,≤ 0.2
15,VLLV,≤ 0.2
16,HQHT,≤ 0.2
17,AWSC,≤ 0.2
18,PQNR,≤ 0.2
19,MNVS,≤ 0.2
20,TRQG,≤ 0.2
21,HPNK,≤ 0.2
22,VARE,≤ 0.2
23,RWQS,0.868
24,RWCN,≤ 0.2

row,Variant,one-hybrid fitness for binding parS DNA
1,RWDN,≤ 0.2
2,RWCP,≤ 0.2
3,RWDP,≤ 0.2
4,RWRN,0.401
5,RWRS,0.955
6,RWQP,≤ 0.2
7,RWQH,≤ 0.2
8,RWDS,0.76
9,RWRP,≤ 0.2
10,RWCS,0.756
11,CKLV,≤ 0.2
12,MLGM,≤ 0.2
13,PIWC,≤ 0.2
14,MSNM,≤ 0.2
15,WLDE,≤ 0.2
16,REVA,≤ 0.2
17,RPVA,≤ 0.2
18,RGVA,≤ 0.2
19,RCVA,0.581
20,RSVA,0.515
21,SKAI,≤ 0.2
22,SIHL,≤ 0.2
23,MVSE,≤ 0.2
24,GMRV,≤ 0.2

row,Variant,one-hybrid fitness for binding parS DNA
1,ETNG,≤ 0.2
2,CGAE,≤ 0.2
3,RCKD,≤ 0.2
4,RSKH,0.274
5,RSKS,0.883
6,RSKD,≤ 0.2
7,RPKS,≤ 0.2
8,RCKS,0.836
9,AQTD,≤ 0.2
10,DWLL,≤ 0.2
11,YIPE,≤ 0.2
12,CIRT,≤ 0.2
13,PNRV,≤ 0.2
14,RGLM,≤ 0.2
15,RGIC,0.422
16,RGLR,≤ 0.2
17,RGYC,0.527
18,RGKH,≤ 0.2
19,RGKC,0.833
20,RGCC,0.534
21,RGCF,≤ 0.2
22,RGVC,0.445
23,RGLC,0.537
24,RGCK,≤ 0.2

row,Variant,one-hybrid fitness for binding parS DNA
1,RGPC,0.217
2,ESDG,≤ 0.2
3,QSSQ,≤ 0.2
4,TSPP,≤ 0.2
5,RRPY,0.315
6,GLPL,≤ 0.2
7,LLVN,≤ 0.2
8,YATP,≤ 0.2
9,THMC,≤ 0.2
10,ASRN,≤ 0.2
11,HKPA,≤ 0.2
12,RGAQ,≤ 0.2
13,RGHR,≤ 0.2
14,RGRC,0.798
15,RGNC,0.716
16,RGHY,≤ 0.2
17,RGDC,0.467
18,RGFC,0.454
19,RGWC,0.504
20,RGHC,0.59
21,RGAC,0.584
22,RGNN,0.321
23,RGEC,0.449
